Laboratory results from PubChem BioAssay.
Unmarked numbers belong to inactive results. The source made the active and inactive calls.

Assay: budding yeast growth changes without added modifier – OD600, strain BY4716, 24 h, basal condition, primary screen (AID 1173)
Details: S. cerevisiae BY4716 growth, OD600, 24 h; higher = more signal, called active from +8 up or from −8 down

Row | SMILES | z-score
1 | CCCCN1CC=CC23O[C@@H]4/C=C\CCCOC(=O)C4[C@H]2C(=O)N(CCCCCO)[C@@H]3C1=O (stereo partly drawn) | -0.287
2 | COc1ccc(C(=O)Nc2cccc(CN3C(=O)[C@]4(O[C@H](CCn5cc(CCO)nn5)[C@@H]([Si](C)(C)c5ccc(OC)cc5)[C@@H]4C)c4ccccc43)c2)cc1 | -7.34
3 | Cc1ccc(S[C@]2(C(=O)NCC(C)C)CC(=O)N(Cc3cc(C(F)(F)F)cc(C(F)(F)F)c3)[C@@H]2c2ccc(CO)cc2)cc1 | -0.58
4 | [N-]=[N+]=NCc1ccccc1[C@@H]1OC(c2ccc(OCCCO)cc2)=N[C@]1(CCS(=O)(=O)c1ccccc1)C(=O)N1CCOCC1 | -0.26
5 | CS(=O)(=O)CCOC(=O)C1=CC(CCCO)=CC(C2CC2)N(Cc2cc3c(cc2Br)OCO3)C=C1C(=O)OCCS(C)(=O)=O (stereo not drawn) | -2.22
6 | C=CC[C@]12N=C(c3ccc(OCCCO)cc3)O[C@H]1c1ccccc1N(CCS(=O)(=O)c1ccccc1)C2=O | -0.298
7 | CC1CC/C=C\[C@H]2OC34C=CCN(Cn5nnc6ccccc65)C(=O)[C@H]3N(CCCCCO)C(=O)[C@@H]4C2C(=O)O1 (stereo partly drawn) | 0.0153
8 | C#CCN(C/C=C/c1ccccc1)[C@H](CO)c1ccccc1 | -16.9 (active)
9 | O=C1N(CCS(=O)(=O)c2ccccc2)c2ccccc2[C@@H]2OC(c3ccc(OCCCO)cc3)=N[C@]12Cc1ccccc1 | -0.237

Assay: viability profiling in MM1S myeloma cells – cell-based, resazurin fluorescence, basal, 24 h, PK04 Diversity Set, profiling panel (AID 1174);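 also: MM1S multiple myeloma cell line; test concentration not given here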
Details: higher = more signal, called active from +8 up or from −8 down

Row | SMILES | z-score
10 | COc1cc(OC)c(C(O)C2C=CC3C(=O)NC(=O)C3N2Nc2ccccn2)cc1Br (stereo not drawn) | -0.597
11 | C=CCNC(=O)[C@@H]1[C@H]2C(=O)O[C@H](c3ccccc3)[C@H](c3ccccc3)N2[C@H](c2ccc(OCCO)cc2)[C@@]12C(=O)N(C(=O)OCCOC)c1ccc(C#CCC(C(=O)OC)C(=O)OC)cc12 | 0.351
12 | COC(=O)c1c(CC[C@@H](CO)NC(=O)NCCc2c[nH]c3ccccc23)oc(C(=O)Cc2ccccc2)c1C(=O)OC | 1.31
13 | O=C(O)[C@H](Cc1ccccc1)n1cc(-c2ccccc2)nn1 | 0.0284
14 | CC(C)NC(=O)[C@@]1(Cc2ccccc2I)c2ccccc2C(=O)N(Cc2ccccc2Cl)[C@H]1c1ccc(CO)cc1 | 0.179
15 | CC(C)=CCCC(C)=CC(O)C1C=CC2C(=O)N(c3ccccc3)C(=O)C2N1Nc1ccc(C(C)C)cc1 (stereo not drawn) | -0.862
16 | [N-]=[N+]=NCc1ccccc1[C@H]1OC(c2ccc(OCCCO)cc2)=N[C@@]1(Cc1ccccc1)C(=O)N1CCCCC1 | -1.71
17 | CC(C)N1CC=CC23O[C@@H]4C=CCOC(=O)[C@@H]4[C@H]2C(=O)N(CCCCCO)[C@@H]3C1=O (stereo partly drawn) | 1.27
18 | CCOC(=O)[C@H]1C/C=C/C[C@H](C(=O)OCC)C(=O)O[C@H]2[C@@H](OC)O[C@H](CO)[C@@H](OC(=O)c3ccc(Br)cc3)[C@@H]2OC1=O | -1.77
19 | O=C(O)[C@H]1C[C@H]2C(=O)N3CCC[C@H]3C(=O)N2[C@H]1c1ccc(O)cc1 | 1.1
20 | [N-]=[N+]=Nc1ccccc1C[C@@]1(C(=O)N2CCCCC2)N=C(c2ccc(OCCCO)cc2)O[C@@H]1c1ccccc1N=[N+]=[N-] | -2.09
21 | CCOC(=O)C1=CC[C@@H](c2ccccc2)N(S(=O)(=O)c2ccc(C)cc2)[C@H]1c1ccc(CC)cc1 | -0.342
22 | O=C1[C@H]2C=C(Br)[C@H](C[C@@H]2OCCCCCCO)[C@@]12CO2 | -1.43
23 | COc1cc2c(cc1O)C(c1cccs1)N(Cc1ccc([N+](=O)[O-])o1)CC2 (stereo not drawn) | 0.278
24 | CCCNC(=O)[C@@]1(Sc2ccc(C)cc2)CC(=O)N(Cc2ccccc2C(F)(F)F)[C@@H]1c1ccc(CO)cc1I | -2.54
25 | O=C1OCCC=C[C@H]2OC34C=CCN(Cn5nnc6ccccc65)C(=O)[C@H]3N(CCO)C(=O)[C@@H]4C12 (stereo partly drawn) | 0.542
26 | C=CCNC(=O)[C@@H]1[C@H]2C(=O)O[C@H](c3ccccc3)[C@H](c3ccccc3)N2[C@H](c2ccc(OCCO)cc2)[C@@]12C(=O)N(C(=O)OCCOC)c1ccc(C#CCNC(N)=O)cc12 | -0.58
27 | CCCC1(C(=O)OC)C=C2C(=C(c3ccccc3)C(=O)C2C)CN1 (stereo not drawn) | -1.85
28 | O=C1O[C@@H](c2ccccc2)[C@@H](c2ccccc2)N2[C@@H](c3ccc(OCCO)cc3)[C@]3(C(=O)Nc4ccc(C#CCCO)cc43)[C@@H](C(=O)NC[C@H](O)c3ccccc3)[C@H]12 | 0.428
